# Experimental data as given in ChEMBL document CHEMBL3988442, “University of Dundee, Small-Polar-MMV Screening Library” (2021).
# Out of some 48,000 compounds screened, about 13,000 (27%) showed an effect of 50% or more. This is one part of the list.
# Test system: Wolbachia pipientis
# Assay: Anti-Wolbachia Cell-Based Screen
# Type: functional
# Set-up: scale not given: in the data most compounds retested in dose-response had high values
# Conditions: 5 µM
row,Compound,Percent Effect [%]
1,CCC[C@H]1CN(c2nc(CO)cs2)C[C@@H]1NC(=O)C1(COC)CC1,96.14
2,CS(=O)(=O)NC1CCCN(c2ccc(C#N)cn2)C1 (stereo not given),4.469
3,O=C(NCCCn1nc2ccccn2c1=O)NC1CCC(O)CC1 (stereo not given),-5.846
4,Cc1c[nH]c(CN(C)C(=O)c2ccc(CSc3nnc[nH]3)o2)n1,-3.87
5,CCC1CCC(NCCN2CCOCC2)CC1 (stereo not given),-1.764
6,CCOCCN1CCN(CC(O)c2cc(Cl)ccc2Cl)CC1 (stereo not given),18.57
7,CC(O)CNc1nc(-c2cccnc2)nc2c1CCC2 (stereo not given),-9.754
8,CCOC(=O)N1[C@@H](c2ccco2)[C@@H](C(=O)NC)C[C@]12CCCCNC2=O,102
9,O=C(CC1CCN(c2ncnc3cccc(F)c23)CC1)N1CCCC1,7.525
10,COCCCNc1c(-c2ccc(Cl)cc2)c(=O)c1=O,75.4
11,c1ccc2c(c1)COC1(CCCCC1)N2,87.69
12,C=C(C)CN1CCCC1c1nc(Cc2ccc(F)cc2)no1 (stereo not given),3.064
13,CCCN1CCC(N2CCN(c3cc(C)nc(C)c3)CC2)CC1,-11.77
14,CCS(=O)(=O)NCC1Cn2nnc(-c3ccccc3)c2CO1 (stereo not given),4.629
15,CNC(=O)[C@@H](CC(C)C)N1CCC[C@H]1C(=O)N(C)Cc1cccnc1.Cl.Cl,6.21
16,O=C1NCCN1C1CCCN(Cc2coc(-c3cccs3)n2)C1 (stereo not given),113.2
17,CCS(=O)(=O)N1Cc2ccnn2CC(c2nc(C)no2)C1 (stereo not given),-5.084
18,COc1cccc(CNC(=O)c2nc3c(o2)CN(C(=O)N(C)C)C3)c1,-21.04
19,O=C(CN1CCCCC1Cn1cccn1)NC1CCOCC1 (stereo not given),-17.79
20,Cc1ccc(OCC(=O)NS(=O)(=O)Cc2ccccc2)cc1,1.419
21,Cc1nc(C)n(C2CCCN(C(=O)CCCc3ccccn3)C2)n1 (stereo not given),81.77
22,CSc1ccc(C(=O)N2CC(=O)N(Cc3ccccc3)CC(O)C2)cc1 (stereo not given),97.14
23,Cc1ccnc(OCC(=O)N2CCN(c3ncccn3)CC2)n1,1.434
24,Cn1nnc(NCc2ccccc2OCc2ccc(Cl)cc2)n1,119
25,COc1ccc(CN2CCC3(CC2)NC(=O)CC3c2ccncc2)cc1.O=C(O)C(F)(F)F.O=C(O)C(F)(F)F (stereo not given),4.952
26,Cc1ccc(N(C)S(=O)(=O)c2cc(C(=O)O)cs2)c(C)c1,115
27,O=C(NCC1CC1)N1CCN(Cc2ccc3c(c2)OCCO3)CC1,1.258
28,Cc1c[nH]c(CN2CCCCC2CCN(C)C)c(C)c1=O (stereo not given),-7.535

row,Compound,Percent Effect [%]
1,COCC(=O)NC1CC2(CCN(CCO)CC2)c2ccccc21.O=C(O)C(F)(F)F (stereo not given),86.71
2,CCn1nnc2c1C(COC)CN(C(=O)Cc1cccs1)C2 (stereo not given),-3.417
3,CCCn1cc(C(=O)N2CCCC2(C)c2nc(C)cc(C)n2)cn1 (stereo not given),137.7
4,O=C(NCC(O)c1cccc(F)c1)c1sccc1OC(F)F (stereo not given),13.48
5,Cc1noc(-c2cccnc2N(C)Cc2cscn2)n1,-2.045
6,Cn1ccc2c(-c3ccc(NC4CC4)nn3)ccnc21,-7.533
7,NC(=O)CCC1CCCN(c2ccc3c(Cl)ccnc3c2F)C1 (stereo not given),-4.467
8,CCCc1ccc(S(=O)(=O)NC2(CC(N)=O)CCC2)cc1,-11.45
9,O=C(c1cnn(-c2ccccc2Cl)c1)N1CCN(CCO)CC1,103.1
10,Cc1nc(CN2CCCC(N(C)c3cnc4ccccc4n3)C2)no1 (stereo not given),-0.8744
11,CC(=O)Nc1nc(-c2ccccc2)c[nH]1,-21.73
12,CCc1ccc(C(=O)N2CCN(Cc3ccc(F)cc3)CC2)s1,-10.91
13,NC(=O)Cn1nc(-c2ccccc2F)ccc1=O,144.8
14,CN(CCCc1cnn(C)c1)C(=O)Nc1cccc2[nH]nnc12,-5.738
15,Cc1ccccc1CN1CCOC(c2nccc(CN(C)C)n2)C1 (stereo not given),127.2
16,CSc1c[nH]nc1NS(=O)(=O)c1cc(F)ccc1C,-3.23
17,CN(C)CCCn1ccnc1C1CCN(C(=O)Cc2cccnc2)CC1,-18.68
18,CCN(CC)Cc1ccc(CNC(=O)C(C)(C)n2cc(Br)cn2)cc1,25.74
19,CC(C)(NCC(=O)N1CCCC(C(N)=O)C1)c1ccc(Cl)cc1 (stereo not given),1.343
20,Cc1ccc(S(=O)(=O)NC[C@H]2OC[C@@H](NCc3ccccn3)[C@@H]2O)cc1,0.9418
21,Cc1ncc(CNC(=O)CCc2cccs2)c(C2CCCN2C)n1 (stereo not given),135.8
22,CCOc1ccc(CN2CCCC(c3nn(C)c(=O)n3CC)C2)cn1 (stereo not given),24.07
23,Cc1cc(-c2ccccc2C(=O)O)nc(C2CCCN(C)C2)n1 (stereo not given),123
24,CC(C)CC(=O)N1CC(=O)c2sc(NCCc3ccccc3)nc2C1,112.3
25,CC(C)c1csc(C2CCCN(C(=O)c3ncccn3)C2)n1 (stereo not given),1.009
26,O=C(Nc1ccc(-c2csnn2)cc1)N1CCC(N2CCCC2)C1 (stereo not given),0.9
27,CCOC(CC)C(=O)NCc1ccnc(Oc2ccc(F)cc2)c1 (stereo not given),-12.82
